Experimental data published in PubChem BioAssay (NCATS).
Records with an inconclusive call do not appear. The source made the active and inactive calls. Calls follow the shape of the dose curve; as a rule, active = well fitted curve in the direction sought with a large enough effect; inconclusive = small, poorly fitted or top-dose-only effect, or another doubt; inactive = no such curve, though single readings can be large; an effect the other way counts as inactive or inconclusive.

Experiments:
[1] = biological target: Rap guanine nucleotide exchange factor 3 (Homo sapiens) (UniProt O95398); assay: Confirmatory qHTS for antagonist of cAMP-regulated guanine nucleotide exchange factor 3 (EPAC1) (AID 1645880); also: nearly all actives have a fitted effect of over 55% in size; also: potency is read from the fitted curve at half-maximal effect
In short: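 Nucleotide exchange uses 100 nM EPAC1, 250 nM RAP1B-BODIPY-GDP and 50 uM GDP, with compounds in a concentration-titration series. After 5 min at room temperature, fluorescence (480 nm ex/540 nm em) is read every 5 min for 30 min. Data are normalized to control ATA and DMSO.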

[2] = biological target: Rap guanine nucleotide exchange factor 3 (Homo sapiens) (UniProt O95398); assay: Confirmatory qHTS for agonist of cAMP-regulated guanine nucleotide exchange factor 3 (EPAC1) (AID 1645881); also: nearly all actives have a fitted effect of over 75% in size; also: potency is read from the fitted curve at half-maximal effect;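 as to activation: EPAC1 catalysed release of BODIPY-GDP from Rap1B seen as fluorescence loss; 100% = effect of cAMP agonist control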
[3] = biological target: Rap guanine nucleotide exchange factor 4 (Homo sapiens) (UniProt Q8WZA2); assay: Confirmatory qHTS for agonist of cAMP-regulated guanine nucleotide exchange factor 4 (EPAC2) (AID 1645884);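 also: nucleotide exchange releases bodipy-GDP from Rap1 and this lowers its fluorescence; nearly all actives have a fitted effect of over 65% in size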; also: potency is read from the fitted curve at half-maximal effect; as to activation: % is scaled to controls: 0 for no effect and ±100 for the full control effect
[4] = biological target: Rap guanine nucleotide exchange factor 4 (Homo sapiens) (UniProt Q8WZA2); assay: Confirmatory qHTS for antagonist of cAMP-regulated guanine nucleotide exchange factor 4 (EPAC2) (AID 1645885); also: nearly all actives have a fitted effect of over 25% in size; also: potency is read from the fitted curve at half-maximal effect; as to activity change, negative = inhibition: % is scaled to controls: 0 for no effect and ±100 for the full control effect
[5] = biological target: Rap guanine nucleotide exchange factor 3 (Homo sapiens) (UniProt O95398); assay: Counterscreen qHTS for antagonist of cAMP-regulated guanine nucleotide exchange factor 3 (EPAC1) (AID 1645888);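 also: fluorescence loss as bound BODIPY-GDP is released from Rap1B; % of control where 0% means no effect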
In short: (§1)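 Measured: fluorescence of BODIPY-GDP bound to Rap1B, which falls as exchange proceeds. Conditions include 50 uM competing GDP, 5 and 30 min reads, and a later cAMP challenge for antagonist detection.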

[6] = biological target: Rap guanine nucleotide exchange factor 3 (Homo sapiens) (UniProt O95398); assay: Counterscreen qHTS for agonist of cAMP-regulated guanine nucleotide exchange factor 3 (EPAC1) (AID 1645889); also: nearly all actives have a fitted effect of over 40% in size; also: potency is read from the fitted curve at half-maximal effect; as to activation: % of control where 0% means no effect
In short: as §1

Sequence of Rap guanine nucleotide exchange factor 4 (Homo sapiens) (Q8WZA2 whole entry, looked up): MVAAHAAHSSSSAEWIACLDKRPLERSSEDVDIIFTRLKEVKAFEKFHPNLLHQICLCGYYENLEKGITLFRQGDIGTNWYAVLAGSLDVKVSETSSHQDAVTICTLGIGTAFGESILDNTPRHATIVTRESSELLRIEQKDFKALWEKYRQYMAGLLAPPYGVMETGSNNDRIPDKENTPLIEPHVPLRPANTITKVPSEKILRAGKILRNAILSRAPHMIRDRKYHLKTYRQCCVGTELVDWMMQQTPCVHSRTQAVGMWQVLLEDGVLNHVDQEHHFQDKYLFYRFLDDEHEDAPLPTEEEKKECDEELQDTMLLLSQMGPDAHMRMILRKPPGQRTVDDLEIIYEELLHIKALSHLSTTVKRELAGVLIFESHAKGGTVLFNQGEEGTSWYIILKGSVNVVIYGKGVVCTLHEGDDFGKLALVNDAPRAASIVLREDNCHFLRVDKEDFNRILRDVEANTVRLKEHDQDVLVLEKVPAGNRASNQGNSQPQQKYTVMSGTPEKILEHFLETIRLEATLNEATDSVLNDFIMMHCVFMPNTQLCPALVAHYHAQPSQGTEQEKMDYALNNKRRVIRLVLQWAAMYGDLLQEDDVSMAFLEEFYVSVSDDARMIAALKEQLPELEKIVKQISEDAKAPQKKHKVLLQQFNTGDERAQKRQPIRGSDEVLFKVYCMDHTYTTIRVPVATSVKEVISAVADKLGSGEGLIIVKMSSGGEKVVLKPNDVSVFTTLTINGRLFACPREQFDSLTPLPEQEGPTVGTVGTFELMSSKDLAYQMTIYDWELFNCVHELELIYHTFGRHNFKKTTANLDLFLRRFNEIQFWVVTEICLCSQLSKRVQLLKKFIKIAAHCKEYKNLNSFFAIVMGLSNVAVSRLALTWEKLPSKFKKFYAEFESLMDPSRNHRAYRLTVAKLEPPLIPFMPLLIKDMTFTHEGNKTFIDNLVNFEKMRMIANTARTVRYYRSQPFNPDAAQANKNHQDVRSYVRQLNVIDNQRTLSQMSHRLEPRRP
Sequence of Rap guanine nucleotide exchange factor 3 (Homo sapiens) (O95398 whole entry, looked up): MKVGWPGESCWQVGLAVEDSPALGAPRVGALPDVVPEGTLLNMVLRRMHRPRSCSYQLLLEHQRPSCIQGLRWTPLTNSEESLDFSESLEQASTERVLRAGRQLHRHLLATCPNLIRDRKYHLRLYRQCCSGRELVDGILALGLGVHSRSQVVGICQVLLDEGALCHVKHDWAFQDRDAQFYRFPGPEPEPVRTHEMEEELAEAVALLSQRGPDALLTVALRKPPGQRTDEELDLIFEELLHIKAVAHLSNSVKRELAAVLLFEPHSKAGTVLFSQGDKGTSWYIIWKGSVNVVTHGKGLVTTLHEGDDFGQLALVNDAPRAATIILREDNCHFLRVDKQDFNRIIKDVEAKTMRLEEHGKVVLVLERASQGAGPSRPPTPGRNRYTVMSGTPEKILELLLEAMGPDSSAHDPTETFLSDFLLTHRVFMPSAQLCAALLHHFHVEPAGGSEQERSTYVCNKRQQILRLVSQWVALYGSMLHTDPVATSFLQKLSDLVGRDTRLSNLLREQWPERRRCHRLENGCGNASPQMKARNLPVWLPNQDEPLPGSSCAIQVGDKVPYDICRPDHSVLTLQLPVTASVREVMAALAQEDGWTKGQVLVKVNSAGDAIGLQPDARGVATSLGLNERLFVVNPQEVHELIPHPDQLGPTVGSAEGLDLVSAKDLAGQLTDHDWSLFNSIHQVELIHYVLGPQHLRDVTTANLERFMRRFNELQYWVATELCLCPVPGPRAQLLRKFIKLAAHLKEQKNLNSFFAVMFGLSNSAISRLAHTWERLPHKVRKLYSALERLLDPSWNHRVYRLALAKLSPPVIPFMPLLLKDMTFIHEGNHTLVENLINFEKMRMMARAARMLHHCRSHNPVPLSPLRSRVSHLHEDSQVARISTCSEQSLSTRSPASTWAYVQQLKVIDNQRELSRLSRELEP

O=C(CSc1nnc(CCc2ccccc2)n1-c1ccc(Cl)cc1)NCc1ccccc1
inactive: Potency [1] | Potency [2] | Potency [3] | Potency [4] | Potency [5] | Potency [6]

CN1CCC/C1=C/C=C1\SC(=S)NC1=O
inactive: Potency [1] | Potency [4] | Potency [5]
active: Potency [2] 89.1 µM | Potency [3] 100 µM | Potency [6] 39.8 µM

CCCCOc1ccccc1Cn1c(=O)sc2ccccc21
inactive: Potency [1] | Potency [2] | Potency [3] | outcome [4] inactive [at 12.7 µM] | Potency [5] | Potency [6]

Nc1nc(NCC(=O)O)nc(NCc2ccccc2)c1[N+](=O)[O-]
inactive: Potency [1] | Potency [2] | Potency [3] | Potency [4] | Potency [5] | Potency [6]

N#Cc1c(-c2ccccc2)nc(SCC(=O)Nc2ccc(OC(F)(F)Cl)cc2)[nH]c1=O
inactive: Potency [2] | Potency [3] | Potency [5] | Potency [6]
active: Potency [1] 67.5 µM | Potency [4] 12 µM

CSc1nc(N2CCOCC2)c2c3c(sc2n1)CCCC3
inactive: Potency [1] | Potency [2] | Potency [3] | Potency [4] | Potency [5] | Potency [6]

COc1ccc(/C=C\c2onc(C)c2S(=O)(=O)N2CCC(C(=O)NCCC(C)C)CC2)cc1
inactive: Potency [1] | Potency [2] | activation [3] 8.7% [at 17.1 µM, percent relative to cAMP agonist control] | Potency [4] | activity change, negative = inhibition [5] -14.8% [at 30.8 µM] | activation [6] 19.1% [at 30.8 µM]

CO/N=C(/COc1ccc(F)cc1)c1ccc(OC)cc1
inactive: Potency [1] | Potency [2] | activation [3] -0.137% [at 17.1 µM, percent relative to cAMP agonist control] | Potency [4] | activity change, negative = inhibition [5] -12% [at 30.8 µM] | activation [6] 2.57% [at 30.8 µM]

Cc1cc(C(=O)COC(=O)C2COc3ccccc3O2)c(C)n1CC1CCCO1 (stereo not drawn)
inactive: Potency [1] | Potency [2] | Potency [3] | Potency [4] | Potency [5] | Potency [6]

CC(OC(=O)CN1C(=O)COc2ccccc21)C(=O)NCc1ccc(F)cc1 (stereo not drawn)
inactive: Potency [1] | Potency [2] | Potency [3] | Potency [4] | Potency [5] | Potency [6]

N#Cc1c(-c2ccccc2)nc(SCc2ccc(Cl)cc2)[nH]c1=O
inactive: Potency [2] | Potency [3] | Potency [5] | Potency [6]
active: Potency [1] 33.8 µM | Potency [4] 33.8 µM

Cc1ccc(-n2nc3c(=O)n(CCCC(=O)NCc4ccccc4C)nc(C)c3c2C)cc1
inactive: Potency [1] | Potency [2] | Potency [3] | Potency [4] | Potency [5] | Potency [6]

COc1ccc(/C=C/C(=O)NC2CCS(=O)(=O)C2)cc1 (stereo not drawn)
inactive: Potency [1] | Potency [2] | Potency [3] | Potency [4] | Potency [5] | Potency [6]

COCCn1c(SCC(=O)c2ccccc2)nc2cc(C(=O)NC3CCCC3)ccc2c1=O
inactive: Potency [1] | Potency [2] | Potency [3] | Potency [4] | Potency [5] | Potency [6]

COc1ccc(S(=O)(=O)Nc2ccc(OCC(=O)O)cc2)c2ccccc12
inactive: Potency [1] | Potency [2] | Potency [3] | Potency [5] | Potency [6]
active: Potency [4] 47.8 µM

COC(=O)c1ccc(N2C(=O)CC(N3CCOCC3)C2=O)cc1 (stereo not drawn)
inactive: Potency [1] | Potency [2] | activation [3] 8.32% [at 17.1 µM, percent relative to cAMP agonist control] | Potency [4] | activity change, negative = inhibition [5] 6.34% [at 30.8 µM] | activation [6] 10.6% [at 30.8 µM]

Cn1cc(C(C[N+](=O)[O-])c2ccccc2)c2ccccc21 (stereo not drawn)
inactive: Potency [1] | Potency [2] | activation [3] 0.148% [at 17.1 µM, percent relative to cAMP agonist control] | Potency [4] | activity change, negative = inhibition [5] -4.06% [at 30.8 µM] | activation [6] 13.8% [at 30.8 µM]

CN(C)C(=O)CSc1nc(-c2ccccc2)c(-c2ccccc2)o1
inactive: Potency [1] | Potency [2] | activation [3] 5.35% [at 17.1 µM, percent relative to cAMP agonist control] | Potency [4] | activity change, negative = inhibition [5] 3.97% [at 30.8 µM] | activation [6] 9.57% [at 30.8 µM]

Nc1nc(CSc2nnnn2-c2ccc(Cl)cc2)nc(N2CCOCC2)n1
inactive: Potency [1] | Potency [2] | activation [3] 5.65% [at 17.1 µM, percent relative to cAMP agonist control] | Potency [4] | activity change, negative = inhibition [5] 9.77% [at 30.8 µM] | activation [6] 8.16% [at 30.8 µM]

O=C1c2ccccc2C(=O)N1c1nc(-c2cccs2)cs1
active: Potency [1] 4.78 µM | Potency [4] 60.1 µM
inactive: Potency [2] | Potency [3] | Potency [5] | Potency [6]

COc1ccccc1OCC(=O)Nc1cc(C(F)(F)F)ccc1-n1cncn1
inactive: Potency [1] | Potency [2] | activation [3] 2.73% [at 17.1 µM, percent relative to cAMP agonist control] | Potency [4] | activity change, negative = inhibition [5] -12% [at 30.8 µM] | activation [6] 5.31% [at 30.8 µM]

O=C(CCCCCl)Nc1c2c(nc3ccccc13)CCC2
inactive: Potency [1] | Potency [2] | activation [3] 1.22% [at 17.1 µM, percent relative to cAMP agonist control] | Potency [4] | activity change, negative = inhibition [5] -8.13% [at 30.8 µM] | activation [6] -2.96% [at 30.8 µM]

CC(C)CNC(=O)c1c(-c2ccccc2)c(-c2ccccc2)nn(C)c1=O
inactive: Potency [1] | Potency [2] | Potency [3] | outcome [4] inactive [at 12.7 µM] | Potency [5] | Potency [6]

Cc1cn(S(=O)(=O)c2ccccc2[N+](=O)[O-])cn1
inactive: Potency [1] | Potency [2] | activation [3] 0.773% [at 17.1 µM, percent relative to cAMP agonist control] | Potency [4] | activity change, negative = inhibition [5] -3.67% [at 30.8 µM] | activation [6] -4.19% [at 30.8 µM]

O=C(Nc1nncs1)c1ccccc1NS(=O)(=O)c1cccs1
inactive: Potency [1] | Potency [2] | Potency [3] | Potency [4] | Potency [5] | Potency [6]

Cc1ccc(Cl)cc1NC(=O)c1ccccc1OCC(=O)Nc1ccc(Cl)cc1
inactive: Potency [1] | Potency [2] | activation [3] 0.829% [at 17.1 µM, percent relative to cAMP agonist control] | Potency [4] | activity change, negative = inhibition [5] -9.99% [at 30.8 µM] | activation [6] 12.9% [at 30.8 µM]

CCOC(=O)C1CCN(C(=O)c2cccc(S(=O)(=O)N(CC)c3ccccc3)c2)CC1
inactive: Potency [1] | Potency [2] | Potency [3] | Potency [4] | Potency [5] | Potency [6]

Cc1cccc(NC(=S)NC(=O)c2oc3ccccc3c2C)n1
inactive: Potency [1] | Potency [2] | Potency [3] | Potency [4] | Potency [5] | Potency [6]

COc1ccc(-c2nnc(SCC(=O)c3ccco3)n2-c2ccccc2)cc1
inactive: Potency [1] | Potency [2] | activation [3] 3.77% [at 17.1 µM, percent relative to cAMP agonist control] | Potency [4] | activity change, negative = inhibition [5] -13.6% [at 30.8 µM] | activation [6] 4.19% [at 30.8 µM]

COc1cc2ccccc2cc1C(=O)N1CC(C)CC(C)C1 (stereo not drawn)
inactive: Potency [1] | Potency [2] | activation [3] 1.37% [at 17.1 µM, percent relative to cAMP agonist control] | Potency [4] | activity change, negative = inhibition [5] 1.39% [at 30.8 µM] | activation [6] 27.4% [at 30.8 µM]

COc1cc(CC(=O)Nc2ccccc2N2CCCCC2)cc(OC)c1OC
inactive: Potency [1] | Potency [2] | Potency [3] | Potency [4] | Potency [5] | Potency [6]

CN(CCc1ccccn1)C(=O)Nc1ccc(F)cc1
inactive: Potency [1] | Potency [2] | Potency [3] | Potency [4] | Potency [5] | Potency [6]

CCC(=O)N1c2nc(C(C)C)nn2C2(CCCCC2)[C@@H]2CCCC[C@@H]21
inactive: Potency [1] | Potency [2] | Potency [3] | outcome [4] inactive [at 12.7 µM] | Potency [5] | Potency [6]

CC(C)(C)c1ccc(C(CC(=O)O)NC(=O)CSc2ccccc2)cc1 (stereo not drawn)
inactive: Potency [1] | Potency [2] | Potency [3] | Potency [4] | Potency [5] | Potency [6]

COc1ccc(C(=O)c2ccccc2)c2c(O)ccc(C(=O)c3ccccc3)c12
inactive: Potency [1] | Potency [2] | Potency [3] | Potency [4] | Potency [5] | Potency [6]

CCC(C)NC(=O)Cn1c(=O)n(CCCCCC(=O)Nc2ccccc2)c(=O)c2sccc21 (stereo not drawn)
inactive: Potency [1] | Potency [2] | Potency [3] | Potency [4] | Potency [5] | Potency [6]

Cc1cc(C)c2c(CN3CCCCC3)cc(=O)oc2c1
inactive: Potency [1] | Potency [2] | Potency [3] | Potency [4] | Potency [5] | Potency [6]

CCCCCN(C(=O)CCC(=O)OCc1ccc(C(C)C)cc1)c1c(N)n(CCCC)c(=O)[nH]c1=O
inactive: Potency [1] | Potency [2] | Potency [3] | Potency [4] | Potency [5] | Potency [6]

COc1cc(OC)c(CNC2CCCCCC2)cc1Br
inactive: Potency [1] | Potency [2] | Potency [3] | Potency [4] | Potency [5] | Potency [6]

Cc1cc(C)c(C(=O)c2cccs2)c(C)c1
inactive: Potency [1] | Potency [2] | Potency [3] | Potency [4] | Potency [5] | Potency [6]

COc1ccc(-c2cc(C(F)(F)F)nc(SCC(=O)NCCc3ccccc3)n2)cc1OC
inactive: Potency [1] | Potency [2] | Potency [3] | Potency [4] | Potency [5] | Potency [6]

Cc1cccc(/C(N)=N/OC(=O)Cc2cccc3ccccc23)c1
inactive: Potency [1] | Potency [2] | activation [3] 2.49% [at 17.1 µM, percent relative to cAMP agonist control] | Potency [4] | activity change, negative = inhibition [5] -15.4% [at 30.8 µM] | activation [6] -1.93% [at 30.8 µM]

CSc1ccccc1NC(=O)COc1ccccc1C
inactive: Potency [1] | Potency [2] | activation [3] 11.3% [at 17.1 µM, percent relative to cAMP agonist control] | Potency [4] | activity change, negative = inhibition [5] -1.84% [at 30.8 µM] | activation [6] 4.86% [at 30.8 µM]
